Data taken from the supplement of paper PMC7261846.
± gives the uncertainty stated by the source.

System: Candida albicans SNY425 biofilm
Test: biofilm OD600 with compound plus antifungal (OD600 (absorbance)); higher = more biofilm remaining
[1] = assay detail: disruption of 24-h mature biofilm (compound + antifungal for a second 24 h)
[2] = assay detail: sustained inhibition (compound + antifungal during 90-min adherence and 24-h growth)

Compound | biofilm OD600 [1] | biofilm OD600 [2]
O=C(O[C@@H]1Cc2c(O)cc(O)cc2O[C@@H]1c1cc(O)c(O)c(O)c1)c1cc(O)c(O)c(O)c1 [Epigallocatechin gallate] + CC[C@H](C)C[C@H](C)CCCCCCCCC(=O)N[C@H]1C[C@@H](O)[C@@H](NCCN)NC(=O)[C@@H]2[C@@H](O)CCN2C(=O)[C@H]([C@H](O)CCN)NC(=O)[C@H]([C@H](O)[C@@H](O)c2ccc(O)cc2)NC(=O)[C@@H]2C[C@@H](O)CN2C(=O)[C@H]([C@@H](C)O)NC1=O [caspofungin] (first compound 12.5 µM) | 0.264 ± 0.016 | 0.211 ± 0.01
CCCC[C@@H](C=O)NC(=O)OC(C)(C)C + OC(Cn1cncn1)(Cn1cncn1)c1ccc(F)cc1F [fluconazole] (first compound 12.5 µM) | 0.243 ± 0.0054 | 0.117 ± 0.0068
CCCCC[C@H](CC(=O)NO)C(=O)N[C@H](C(=O)N1CCC[C@H]1CO)C(C)C [Actinonin] + CC[C@H](C)C[C@H](C)CCCCCCCCC(=O)N[C@H]1C[C@@H](O)[C@@H](NCCN)NC(=O)[C@@H]2[C@@H](O)CCN2C(=O)[C@H]([C@H](O)CCN)NC(=O)[C@H]([C@H](O)[C@@H](O)c2ccc(O)cc2)NC(=O)[C@@H]2C[C@@H](O)CN2C(=O)[C@H]([C@@H](C)O)NC1=O [caspofungin] (first compound 12.5 µM) | 0.263 ± 0.021 | 0.182 ± 0.0058
